The target in assay [1] is Paired box protein Pax-6 (Homo sapiens) (UniProt P26367). The assay can be described thus: ATG_Pax6_CIS: Attagene CIS-FACTORIAL HepG2 Assay for human Paired Box 6 (PAX6) (AID 2282956). To be noted: HepG2 CIS-FACTORIAL PAX6 reporter transcription, RNA readout; actives raise or lower the signal. The essentials: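 Read-out is reporter transcript level, measured by RT-PCR with fluorescent primer extension and capillary electrophoresis after 24 h dosing of transfected HepG2 cells. Activity in either direction fitted relative to DMSO control.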

Assay [2] in a line: ATG_PXRE_CIS: Attagene CIS-FACTORIAL HepG2 Assay for human Pregnane X Receptor Element (PXRE) (AID 2282957). To be noted: HepG2 Attagene CIS-FACTORIAL PXRE reporter, mRNA; actives raise or lower the signal. The essentials:
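Fluorescent capillary electrophoresis of amplified reporter cDNA gave the signal, collected 24 h after dosing HepG2 cells that held transfected cis-element reporter constructs.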

Assay [3] can be described thus: ATG_PPRE_CIS: Attagene CIS-FACTORIAL HepG2 Assay for human Peroxisome Proliferator-activated Response Element (PPRE) (AID 2282958). To be noted: HepG2 PPRE cis-element reporter, Attagene transcription factor profiling; actives raise or lower the signal. In outline: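 Transcript-level reporter induction in transfected HepG2 cells after 24 h chemical exposure, quantified by fluorescence from RT-PCR products separated by capillary electrophoresis.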

A short description of assay [4]: ATG_RORE_CIS: Attagene CIS-FACTORIAL HepG2 Assay for human RAR-related Orphan Receptor Element (RORE) (AID 2282959). To be noted: HepG2 Attagene cis-factorial RORE reporter, mRNA; actives raise or lower the signal. In outline: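 Multiplexed reporter assay measuring mRNA induction from a cis promoter element in transiently transfected HepG2 cells after 24 h treatment. Detection via RT-PCR and capillary electrophoresis fluorescence; DMSO serves as baseline.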

Assay [5] in a line: ATG_Sox_CIS: Attagene CIS-FACTORIAL HepG2 Assay for human SRY-box transcription factor (SOX) (AID 2282960). The settings on record: HepG2 Attagene cis-factorial SOX reporter, mRNA; actives raise or lower the signal. In outline:
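Cells were transfected with reporter constructs under cis-regulatory promoters, then exposed to chemicals for 24 h. Reporter transcripts were quantified by fluorescence after RT-PCR and capillary electrophoresis; activity was fitted in both directions against DMSO.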

In assay [6] the target is Transcription factor Sp1 (Homo sapiens) (UniProt P08047). The assay can be described thus: ATG_Sp1_CIS: Attagene CIS-FACTORIAL HepG2 Assay for human Specificity Protein 1 (Sp1) (AID 2282961). The settings on record: HepG2 Sp1 cis-reporter transcription, actives raise or lower the signal. In outline:
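Measures mRNA induction of an Sp1-linked reporter in HepG2 cells 24 h post-dosing. Multiplexed reporters read by RT-PCR and capillary electrophoresis; DMSO serves as negative control and baseline.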

A short description of assay [7]: ATG_SREBP_CIS: Attagene CIS-FACTORIAL HepG2 Assay for human Sterol Regulatory Element Binding (SREBP) (AID 2282962). To be noted: HepG2 Attagene cis-factorial SREBP reporter, mRNA; actives raise or lower the signal. The essentials: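 Endogenous SREBP activity read as cis-element-driven reporter transcript in transiently transfected HepG2, 24 h post-dosing; quantified via RT-PCR plus capillary electrophoresis of fluorescent fragments. Gain or loss of signal fitted relative to DMSO baseline.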

The target of assay [8] is Signal transducer and activator of transcription 3 (Homo sapiens) (UniProt P40763). The assay can be described thus: ATG_STAT3_CIS: Attagene CIS-FACTORIAL HepG2 Assay for human Signal Transducer and Activator of Transcription 3 (STAT3) (AID 2282963). The settings on record: HepG2, Attagene cis-factorial STAT3 reporter transcription; actives raise or lower the signal. In outline:
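Readout: fluorescent reporter mRNA fragments resolved by capillary electrophoresis. Setup: HepG2 transfected with MRTUs reporting endogenous transcription-factor activity, dosed 24 h. Gain or loss of signal fitted bidirectionally against DMSO control.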

The nature of assay [9]: ATG_TA_CIS: Attagene CIS-FACTORIAL HepG2 Assay for human TA Basal Promoter (AID 2282964). To be noted: HepG2 Attagene CIS-factorial TA basal promoter reporter; actives raise or lower the signal. In outline: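 Transfected HepG2, 24 h compound exposure; RNA → RT-PCR → FAM primer extension → HpaI cut → CE fluorescence. Gain/loss-of-signal fitted against DMSO negative control. Background-control readout.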

The nature of assay [10]: ATG_TCF_b_cat_CIS: Attagene CIS-FACTORIAL HepG2 Assay for human T-Cell-Factor with beta-catenin (TCF/b-cat) (AID 2282965). To be noted: HepG2 TCF/beta-catenin cis-reporter transcription, actives raise or lower the signal. In outline: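 HepG2, transient MRTU transfection, cis-element-driven reporters (endogenous TFs). 24 h compound exposure. Readout: reporter mRNA by RT-PCR + 6-FAM primer extension, HpaI digest, capillary electrophoresis. Gain/loss fit vs DMSO baseline.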

The nature of assay [11]: ATG_TAL_CIS: Attagene CIS-FACTORIAL HepG2 Assay for human TAL Basal Promoter (AID 2282966).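 Further: background control endpoint measuring basal TAL promoter reporter mRNA not a specific factor.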 The settings on record: HepG2 Attagene cis-factorial TAL promoter reporter; actives raise or lower the signal. The essentials:
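Transiently transfected HepG2 (cis-regulated reporter units), 24 h treatment, mRNA read by fluorescent CE after RT-PCR; bidirectional fit, DMSO baseline.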

Assay [12] is described as follows: ATG_TGFb_CIS: Attagene CIS-FACTORIAL HepG2 Assay for human Transforming Growth Factor (TGF) (AID 2282967). To be noted: HepG2 Attagene CIS TGFb reporter, mRNA transcription; actives raise or lower the signal. In outline:
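Readout: fluorescently labeled reporter cDNA fragments resolved by capillary electrophoresis after RT-PCR. Transfected HepG2 cells dosed for 24 h; endogenous TF activity at TGFB1-linked cis element; gain or loss fitted relative to DMSO.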

A short description of assay [13]: ATG_VDRE_CIS: Attagene CIS-FACTORIAL HepG2 Assay for human Vitamin D Receptor Element (VDRE) (AID 2282968). The settings on record: HepG2 VDRE cis-reporter transcription, actives raise or lower the signal. The essentials:
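Transient MRTU transfection of HepG2, 24 h compound exposure. Readout: reporter transcripts via RT-PCR and capillary electrophoresis, fluorescence. Bidirectional fit vs DMSO.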

The target of assay [14] is X-box-binding protein 1 (Homo sapiens) (UniProt P17861). Put plainly: ATG_Xbp1_CIS: Attagene CIS-FACTORIAL HepG2 Assay for human X-box Binding Protein 1 (XBP1) (AID 2282972). The settings on record: HepG2 XBP1 cis-element reporter, Attagene multiplex; actives raise or lower the signal. The essentials: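 Reporter transcripts were quantified by RT-PCR with fluorescent primer extension and capillary electrophoresis after 24 h chemical exposure. Cells: transiently transfected HepG2 carrying cis-regulated reporter constructs; data fitted bidirectionally relative to DMSO.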

The nature of assay [15]: ATG_M_19_TRANS: Attagene TRANS-FACTORIAL HepG2 Assay for M19 Transcription Factor (Internal Marker) (AID 2282974; active means hit-call score of the fitted dose curve at least 0.9, where 1 is the maximum). To be noted: HepG2 Attagene TRANS-FACTORIAL M19 internal marker reporter. In outline:
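After transfection of HepG2 with GAL4-UAS-driven reporter constructs, cells are dosed for 24 h. Total RNA is reverse-transcribed, reporter sequences PCR-amplified and labelled, then HpaI-digested and sized by capillary electrophoresis.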

In assay [16] the target is Nuclear receptor subfamily 1 group I member 3 (Homo sapiens) (UniProt Q14994). The assay can be described thus: ATG_CAR_TRANS: Attagene TRANS-FACTORIAL HepG2 Assay for human Constitutive Androstane Receptor (CAR) (AID 2282969; active means hit-call score of the fitted dose curve at least 0.9, where 1 is the maximum;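 further: activators raise reporter mRNA above DMSO so AC50 marks induction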). To be noted: HepG2 Attagene TRANS-FACTORIAL CAR reporter. The essentials: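 Transiently transfected HepG2, multiplex TRANS reporters (CAR-Gal4 chimera driving GAL4-UAS reporter). 24 h dosing. Readout: reporter transcript by RT-PCR + capillary electrophoresis, fluorescence intensity; positive direction vs DMSO.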

Assay [17] in a line: ATG_GAL4_TRANS: Attagene TRANS-FACTORIAL HepG2 Assay for GAL4 (Internal Marker) (AID 2282976; active means hit-call score of the fitted dose curve at least 0.9, where 1 is the maximum). The settings on record: HepG2 Attagene TRANS GAL4 internal marker reporter. In outline: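 HepG2 cells transiently transfected with multiplexed GAL4-UAS reporter constructs were dosed for 24 h. Reporter mRNA was measured by RT-PCR, 6-FAM primer extension, HpaI digestion and capillary electrophoresis, and gain of signal was fitted relative to DMSO.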

In assay [18] the target is Estrogen receptor (Homo sapiens) (UniProt P03372). Put plainly: ATG_ERa_TRANS: Attagene TRANS-FACTORIAL HepG2 Assay for human Estrogen Receptor alpha (ERa) (AID 2282970; active means hit-call score of the fitted dose curve at least 0.9, where 1 is the maximum). To be noted: HepG2 Attagene TRANS ERa GAL4 reporter, mRNA. In outline: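 One of 30 multiplexed endpoints from a HepG2 TRANS system, this one reports ERa-Gal4-driven reporter mRNA. Transcripts were quantified 24 hours post-dosing by fluorescent RT-PCR and capillary electrophoresis, with activity scored as induction over DMSO.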

Assay [19] concerns the target Steroid hormone receptor ERR1 (Homo sapiens) (UniProt P11474). The assay can be described thus: ATG_ERRa_TRANS: Attagene TRANS-FACTORIAL HepG2 Assay for human Estrogen-Related Receptor alpha (ERRa) (AID 2282971; active means hit-call score of the fitted dose curve at least 0.9, where 1 is the maximum). The settings on record: HepG2 Attagene TRANS reporter, ERRa transactivation. The essentials:
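HepG2 cells transiently transfected with multiplexed GAL4-UAS reporter units reading chimeric ERRa-Gal4 activity; 24 h compound exposure. Reporter mRNA measured by RT-PCR, 6-FAM labelling, HpaI digest and capillary electrophoresis; gain of signal fitted versus DMSO baseline.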

The target in assay [20] is Estrogen-related receptor gamma (Homo sapiens) (UniProt P62508). Put plainly: ATG_ERRg_TRANS: Attagene TRANS-FACTORIAL HepG2 Assay for human Estrogen-Related Receptor gamma (ERRg) (AID 2282977; active means hit-call score of the fitted dose curve at least 0.9, where 1 is the maximum;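 further: hits increase reporter signal over DMSO so potencies reflect activators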). To be noted: HepG2 Attagene TRANS reporter, ERRg transactivation. The essentials:
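Exogenous NR-Gal4 chimera activity was assessed in HepG2 cells bearing transfected GAL4-UAS reporters. After 24 h dosing, total RNA underwent RT-PCR, fluorescent primer extension and HpaI digestion before capillary electrophoresis, with gain of signal scored against DMSO.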

Records with an inconclusive call do not appear. The source made the active and inactive calls. How the source made its calls, unless noted: active means hit-call score of the fitted dose curve at least 0.9, where 1 is the maximum; inactive means score below 0.9.

The term AC50 denotes the concentration at which the activity in the assay is half-maximal.

Sequence of X-box-binding protein 1 (Homo sapiens) (P17861 whole entry, looked up): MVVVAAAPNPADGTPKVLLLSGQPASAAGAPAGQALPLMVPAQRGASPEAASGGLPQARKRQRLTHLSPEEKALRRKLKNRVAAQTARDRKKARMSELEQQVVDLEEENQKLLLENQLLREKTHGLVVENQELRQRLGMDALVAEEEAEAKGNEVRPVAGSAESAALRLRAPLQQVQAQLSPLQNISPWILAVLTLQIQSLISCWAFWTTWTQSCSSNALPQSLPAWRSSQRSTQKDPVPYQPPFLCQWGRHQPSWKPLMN
Sequence of Paired box protein Pax-6 (Homo sapiens) (P26367 whole entry, looked up): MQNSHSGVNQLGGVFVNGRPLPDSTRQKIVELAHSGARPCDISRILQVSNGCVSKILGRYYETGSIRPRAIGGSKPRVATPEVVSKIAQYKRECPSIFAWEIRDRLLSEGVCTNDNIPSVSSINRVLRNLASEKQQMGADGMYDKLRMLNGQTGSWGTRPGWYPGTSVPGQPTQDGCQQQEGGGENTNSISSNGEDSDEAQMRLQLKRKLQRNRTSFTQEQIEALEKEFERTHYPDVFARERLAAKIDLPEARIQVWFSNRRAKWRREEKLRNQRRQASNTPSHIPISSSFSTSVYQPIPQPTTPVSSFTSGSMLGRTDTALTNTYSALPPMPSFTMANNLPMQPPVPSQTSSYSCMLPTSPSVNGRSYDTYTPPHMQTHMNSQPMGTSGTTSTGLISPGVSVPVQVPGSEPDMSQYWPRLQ
Sequence of Signal transducer and activator of transcription 3 (Homo sapiens) (P40763 whole entry, looked up, the tested form may be a part): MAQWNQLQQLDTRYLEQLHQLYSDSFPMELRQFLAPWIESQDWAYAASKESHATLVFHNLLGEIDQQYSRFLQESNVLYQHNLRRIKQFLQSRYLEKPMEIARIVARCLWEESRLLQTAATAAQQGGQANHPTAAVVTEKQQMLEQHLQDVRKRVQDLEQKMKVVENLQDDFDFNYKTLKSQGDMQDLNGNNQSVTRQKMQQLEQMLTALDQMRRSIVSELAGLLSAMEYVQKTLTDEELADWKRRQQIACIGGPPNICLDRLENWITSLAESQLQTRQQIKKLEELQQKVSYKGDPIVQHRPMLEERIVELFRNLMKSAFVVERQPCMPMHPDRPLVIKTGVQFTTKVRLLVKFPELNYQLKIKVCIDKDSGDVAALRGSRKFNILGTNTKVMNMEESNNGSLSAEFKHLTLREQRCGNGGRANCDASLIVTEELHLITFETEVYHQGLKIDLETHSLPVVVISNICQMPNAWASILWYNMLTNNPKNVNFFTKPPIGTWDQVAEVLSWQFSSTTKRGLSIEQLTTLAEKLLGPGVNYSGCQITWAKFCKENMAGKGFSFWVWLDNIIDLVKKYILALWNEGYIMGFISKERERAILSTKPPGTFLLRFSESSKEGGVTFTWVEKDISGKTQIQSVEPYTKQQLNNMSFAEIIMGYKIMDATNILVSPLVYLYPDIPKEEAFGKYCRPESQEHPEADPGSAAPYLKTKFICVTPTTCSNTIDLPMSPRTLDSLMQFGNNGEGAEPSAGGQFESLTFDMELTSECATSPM
Sequence of Transcription factor Sp1 (Homo sapiens) (P08047 whole entry, looked up): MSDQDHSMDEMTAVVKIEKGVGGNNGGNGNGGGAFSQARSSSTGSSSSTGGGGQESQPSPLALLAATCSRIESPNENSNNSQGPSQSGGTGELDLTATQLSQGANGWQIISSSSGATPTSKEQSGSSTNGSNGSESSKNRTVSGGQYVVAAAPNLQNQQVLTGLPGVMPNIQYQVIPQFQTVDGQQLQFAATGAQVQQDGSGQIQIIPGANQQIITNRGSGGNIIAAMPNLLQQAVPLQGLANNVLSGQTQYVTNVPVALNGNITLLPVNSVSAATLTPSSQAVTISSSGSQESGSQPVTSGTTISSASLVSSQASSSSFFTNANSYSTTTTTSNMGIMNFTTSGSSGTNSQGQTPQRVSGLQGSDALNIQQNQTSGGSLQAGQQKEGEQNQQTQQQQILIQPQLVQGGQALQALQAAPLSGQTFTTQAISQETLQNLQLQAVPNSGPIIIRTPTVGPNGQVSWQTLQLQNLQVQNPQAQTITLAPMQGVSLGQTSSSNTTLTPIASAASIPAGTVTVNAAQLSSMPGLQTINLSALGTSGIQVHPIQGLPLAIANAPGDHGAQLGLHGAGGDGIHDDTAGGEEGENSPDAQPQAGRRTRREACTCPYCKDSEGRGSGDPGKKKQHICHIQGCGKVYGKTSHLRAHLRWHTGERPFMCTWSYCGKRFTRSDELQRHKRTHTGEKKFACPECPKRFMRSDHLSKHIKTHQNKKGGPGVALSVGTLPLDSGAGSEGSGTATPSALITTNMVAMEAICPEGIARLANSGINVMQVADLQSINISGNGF
Sequence of Nuclear receptor subfamily 1 group I member 3 (Homo sapiens) (Q14994 whole entry, looked up, the tested form may be a part): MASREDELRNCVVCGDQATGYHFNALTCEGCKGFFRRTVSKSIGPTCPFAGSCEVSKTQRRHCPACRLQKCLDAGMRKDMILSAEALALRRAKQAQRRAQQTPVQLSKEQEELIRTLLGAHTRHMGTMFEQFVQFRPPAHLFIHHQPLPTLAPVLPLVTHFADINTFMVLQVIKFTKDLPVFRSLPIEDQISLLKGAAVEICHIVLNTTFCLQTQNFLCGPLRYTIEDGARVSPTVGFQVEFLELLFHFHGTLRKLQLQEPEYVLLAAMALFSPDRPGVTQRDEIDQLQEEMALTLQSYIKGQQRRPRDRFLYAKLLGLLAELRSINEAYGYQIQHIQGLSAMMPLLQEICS
Sequence of Estrogen receptor (Homo sapiens) (P03372 whole entry, looked up, the tested form may be a part): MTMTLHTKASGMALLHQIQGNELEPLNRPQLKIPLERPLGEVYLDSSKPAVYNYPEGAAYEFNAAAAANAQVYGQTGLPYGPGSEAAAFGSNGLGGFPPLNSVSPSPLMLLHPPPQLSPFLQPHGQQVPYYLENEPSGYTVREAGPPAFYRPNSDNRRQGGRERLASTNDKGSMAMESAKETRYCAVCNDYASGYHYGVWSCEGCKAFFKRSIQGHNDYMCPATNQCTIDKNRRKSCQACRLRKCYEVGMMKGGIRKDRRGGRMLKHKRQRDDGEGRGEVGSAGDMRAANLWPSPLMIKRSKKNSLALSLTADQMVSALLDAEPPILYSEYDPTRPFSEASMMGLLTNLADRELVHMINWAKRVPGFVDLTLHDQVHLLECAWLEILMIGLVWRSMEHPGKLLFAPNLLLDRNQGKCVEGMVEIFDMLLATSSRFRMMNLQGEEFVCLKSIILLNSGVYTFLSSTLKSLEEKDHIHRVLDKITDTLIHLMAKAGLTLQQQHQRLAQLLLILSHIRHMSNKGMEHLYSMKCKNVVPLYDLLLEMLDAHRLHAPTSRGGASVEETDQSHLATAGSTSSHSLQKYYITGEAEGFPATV
Sequence of Steroid hormone receptor ERR1 (Homo sapiens) (P11474 whole entry, looked up, the tested form may be a part): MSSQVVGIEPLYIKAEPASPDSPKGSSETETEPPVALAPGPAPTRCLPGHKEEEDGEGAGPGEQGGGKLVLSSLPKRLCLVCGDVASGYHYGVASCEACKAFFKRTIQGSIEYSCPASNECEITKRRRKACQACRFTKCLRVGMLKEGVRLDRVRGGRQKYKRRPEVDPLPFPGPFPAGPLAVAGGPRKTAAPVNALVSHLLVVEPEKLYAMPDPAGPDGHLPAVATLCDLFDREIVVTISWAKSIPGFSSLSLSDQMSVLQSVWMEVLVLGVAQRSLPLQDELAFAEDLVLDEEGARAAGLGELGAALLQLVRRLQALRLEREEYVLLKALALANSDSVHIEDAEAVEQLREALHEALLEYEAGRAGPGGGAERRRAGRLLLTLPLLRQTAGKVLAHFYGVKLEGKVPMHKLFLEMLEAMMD
Sequence of Estrogen-related receptor gamma (Homo sapiens) (P62508 whole entry, looked up, the tested form may be a part): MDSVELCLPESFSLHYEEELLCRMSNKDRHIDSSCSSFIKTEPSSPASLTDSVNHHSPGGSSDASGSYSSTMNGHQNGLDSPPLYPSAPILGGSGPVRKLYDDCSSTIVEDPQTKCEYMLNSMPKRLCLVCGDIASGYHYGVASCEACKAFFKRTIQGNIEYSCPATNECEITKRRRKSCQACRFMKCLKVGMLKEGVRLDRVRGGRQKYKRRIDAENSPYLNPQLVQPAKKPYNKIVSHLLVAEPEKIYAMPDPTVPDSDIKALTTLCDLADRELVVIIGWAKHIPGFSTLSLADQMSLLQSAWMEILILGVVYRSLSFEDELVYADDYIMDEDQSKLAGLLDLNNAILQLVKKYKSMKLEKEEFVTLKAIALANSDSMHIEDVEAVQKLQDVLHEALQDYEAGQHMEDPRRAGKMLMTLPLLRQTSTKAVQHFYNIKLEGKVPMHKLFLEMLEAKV

Turning to `O=C(O)Cc1cccc2ccccc12`, the compound was called inactive in [1], in assay [2], in assay [4], in assay [5], in [6] and in assay [7]. Besides, the compound was classed as inactive in assay [8], in assay [9], in assay [10], in assay [11], in [12] and in assay [13]. Moreover, the compound was called inactive in assay [14] and in assay [15]. Moreover, in [3], the AC50 is 100 µM (active).

On to `CC(=O)Nc1ccccc1O`, for which the result in [1], in assay [2], in [3], in assay [4], in assay [5] and in assay [6] was inactive. Moreover, the compound was called inactive in [7], in [8], in [9], in [10], in [11] and in [12]. Moreover, the compound was classed as inactive in [16], in assay [14] and in assay [17].

Turning to `CCCCCNCCCCC`, the compound was called inactive in [1], in [3], in [4], in assay [5], in assay [6] and in assay [7]. The call in assay [8], in assay [9], in assay [10], in [11], in assay [12] and in [13] was inactive. The compound was called inactive in assay [14] and in assay [17]. The concentration at half-maximal activity (AC50) in assay [2] is 59.4 µM (active).

Consider `CCn1c2ccccc2c2cc(N)ccc21`, for which the call in assay [1], in [5], in assay [6], in assay [8], in assay [9] and in assay [10] was inactive. In addition, the outcome in [11], in assay [12], in assay [16], in assay [18], in assay [19] and in assay [14] was inactive. Further, the result in assay [20] was inactive. For the same compound, the AC50 is 3.35 µM (active) in assay [2], 100 µM (active) in [3], 67.9 µM (active) in assay [4] and 27.3 µM (active) in assay [7].

The values above are taken from PubChem BioAssay (EPA / NIEHS).
